In the library only some 2.4% were active in any assay of this set; here they are far more common.
TNF necrop inh = inhibitors of TNF-alpha induced necroptosis in Jurkat FADD-/- cells. Jurkat FADD-/- TNF necroptosis rescue, ATP luminescence, 24 h; 0 = TNF only, 100 = no-TNF cells. activation (protection from cell death), % at 10 µM. 220,000 compounds, 0.068% hits;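 active means activation, meaning protection from cell death, of at least 50% relative to plate controls; inactive means activation below 50%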;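 further: necroptosis triggered by 40 ng/mL TNF-alpha added together with compound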
Mcl1-Bid inh = Mcl-1/Bid interaction inhibition | TR-FRET Mcl-1/Bid-Dy647 peptide binding, 1536-well | Q07820 | 220,000 compounds, 0.97% hits | AID 1021 | inhibition, % at 21.7 µM;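 active means compounds that cut the binding signal by more than half at the single screening dose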;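 further: His-tagged Mcl-1 with europium anti-His antibody binding Bid BH3 peptide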
Target sequence (Q07820 whole entry, looked up): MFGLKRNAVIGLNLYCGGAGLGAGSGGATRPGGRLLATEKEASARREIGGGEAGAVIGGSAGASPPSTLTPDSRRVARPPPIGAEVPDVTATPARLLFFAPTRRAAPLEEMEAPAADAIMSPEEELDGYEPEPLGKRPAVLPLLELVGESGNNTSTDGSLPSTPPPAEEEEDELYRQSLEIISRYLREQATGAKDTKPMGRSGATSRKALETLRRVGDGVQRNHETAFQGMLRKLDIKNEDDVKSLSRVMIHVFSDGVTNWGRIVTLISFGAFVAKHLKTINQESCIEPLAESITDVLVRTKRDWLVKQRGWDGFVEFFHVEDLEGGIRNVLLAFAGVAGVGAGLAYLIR
Bim-Mcl-1 = human Bim-Mcl-1 interaction inhibition; 190,000 compounds, 0.1% hits; inhibition, % at 10 µM; AID 1009; Bead-based flow cytometry, Bim peptide-Mcl-1 binding; in the data active means inhibition above about 40%
L929 necroptosis = L929 zVAD cell death inhibition. L929 zVAD necroptosis rescue, ATP luminescence, 24 h; with zVAD 60 µM. viability rescue, % at 10 µM. 220,000 compounds, 0.38% hits. AID 1377;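 active means activation, scaled between plate controls, above about 75%, limit read from the data; inactive means activation under that limit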
MCL1 BIM primary = disrupts human MCL1 binding to BIM-BH3 peptide; inhibition, % at 10.9 µM; 320,000 compounds, 0.68% hits; AID 2057; GST-MCL1 / FITC-Bim-BH3 fluorescence polarization;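 active means inhibition above the mean inhibition of all tested compounds plus 3 SD, set per campaign, cut at about 40% in these data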;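 further: higher means more loss of mP so more displacement of Bim peptide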
Mcl1-Noxa inh = Mcl-1/Noxa interaction inhibition. TR-FRET Mcl-1/Noxa peptide binding, 2 h. AID 1022. Q07820. inhibition, % at 21.7 µM. 220,000 compounds, 1.5% hits;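 active means compounds that cut the protein-peptide binding signal by more than 50% relative to plate controls in a single-dose test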;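 further: His-tagged Mcl-1 with rhodamine Noxa BH3 peptide and terbium anti-His antibody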
Large screens that a line does not name were inactive; ! = repeats disagree.

O=C(NCCN1CCOCC1)c1cccc(S(=O)(=O)N(Cc2ccccc2)c2ccccc2)c1	none (no result: TNF necrop inh, Mcl1-Bid inh, Bim-Mcl-1, L929 necroptosis, Mcl1-Noxa inh)
CC1(C)CC(=O)C(C=NCCN2CCN(C(=O)c3ccccc3)CC2)=C(O)C1	none
CC(C)(C)n1nnnc1C(c1cccnc1)N1CCN(C2CCCCC2)CC1 (stereo not drawn)	none
S=C(NC1CCCCC1)N1CCn2cccc2C1c1cccnc1 (stereo not drawn)	Mcl1-Noxa inh 63
Cc1c(NC(=S)NC(NC(=O)C(C)C)C(Cl)(Cl)Cl)c(=O)n(-c2ccccc2)n1C (stereo not drawn)	Mcl1-Bid inh 95.8
COc1ccc(C(=O)Nc2ccc3c(c2)C(=O)c2ccccc2C3=O)cc1OC	Mcl1-Bid inh 85.4, Mcl1-Noxa inh 67.8
CCCn1c(N)c(C(=O)CN(C)CC(=O)Nc2ccc(F)cc2)c(=O)[nH]c1=O	none (no result: TNF necrop inh, Mcl1-Bid inh, Bim-Mcl-1, L929 necroptosis, Mcl1-Noxa inh)
CCOC(=O)c1sc2nc3c(SCC(=O)O)cc(C(=O)c4ccccc4O)cn3c(=O)c2c1C	Mcl1-Noxa inh 66
CCOc1cc(/C=N/NC(=O)Nc2ccccc2)ccc1O	none
CCc1ccc(NC(=O)CCc2nc3ccccc3[nH]2)cc1	none
COc1cccc(OC)c1C(=O)N1CCN(Cc2ccncc2)CC1	Mcl1-Bid inh 71
COc1ccc(N2CCC(CNC(=O)Nc3ccccc3)C2)cc1 (stereo not drawn)	Mcl1-Noxa inh 82
O=C(NCc1ccncc1)C(=O)Nc1ccc2c(c1)OCO2	none
CC1CCc2c(sc(Nc3nc4c(F)cccc4s3)c2C(N)=O)C1 (stereo not drawn)	Mcl1-Noxa inh 101.3
CN(C)c1ccc(N=Cc2ccco2)cc1	none
Nc1nc(C(F)(F)F)cc(=O)n1N	none
CCOC(=O)c1[nH]c2c(c1C)C(=O)CC(c1ccco1)C2 (stereo not drawn)	Mcl1-Noxa inh 79
CCN(CC)S(=O)(=O)c1ccc(N2CCOCC2)c(NC(=O)c2c3c(nc4ccccc24)CCC3)c1	Mcl1-Noxa inh 91.0
O=C(Nc1c2ccccc2nc2ccccc12)C(Cl)(Cl)Cl	Mcl1-Bid inh 53
CCn1cc(C(=O)NCCCOC(C)C)c(=O)c2cc(S(=O)(=O)N3CCC(C)CC3)ccc21	none (no result: TNF necrop inh, Mcl1-Bid inh, Bim-Mcl-1, L929 necroptosis, Mcl1-Noxa inh)
COc1ccc(Nc2nc(C)c3ccccc3n2)cc1	Mcl1-Bid inh 101.9
COc1cccc(CNC(=O)CCCN2C(=O)C(c3ccccc3)Oc3cccnc32)c1OC (stereo not drawn)	none (no result: TNF necrop inh, Mcl1-Bid inh, Bim-Mcl-1, L929 necroptosis, Mcl1-Noxa inh)
Cc1[nH]c2ccccc2c1/C=N/NC(=O)c1cccc([N+](=O)[O-])c1	none
CC1=C(C#N)C(=O)N(C2CCS(=O)(=O)C2)C(=O)/C1=C\c1ccc(C)o1 (stereo not drawn)	MCL1 BIM primary 51.5, Mcl1-Noxa inh 92.7 (no result: Bim-Mcl-1)
CCOc1ccc(N(CC(=O)NC2CCCCC2)S(=O)(=O)c2ccccc2)cc1	none (no result: TNF necrop inh, Mcl1-Bid inh, Bim-Mcl-1, L929 necroptosis, Mcl1-Noxa inh)
COc1cc(OC)c(OC)cc1CN1CCCC(C(=O)N2CCCCC2)C1 (stereo not drawn)	Mcl1-Bid inh 53
Cc1nc(C)c(C(=O)Nc2nc3c(C)cccc3s2)o1	Mcl1-Noxa inh 90.6
CCN1C(=O)N/C(=C/c2ccc(C)o2)C1=O	none
O=C(O)CSc1nc2sc3c(c2c(=O)n1-c1ccccc1)CCC3	none (no result: Bim-Mcl-1)
COc1cc(NC(=O)CSc2nccc(C)n2)c(C)cc1[N+](=O)[O-]	Mcl1-Noxa inh 57
O=C(/C(=N/N=C/c1ccc(O)c(O)c1)c1ccccc1)c1ccccc1	Mcl1-Noxa inh 50.5
CCCSc1nnc(N2C(=O)C(O)=C(C(=O)c3ccco3)C2c2ccccc2F)s1 (stereo not drawn)	none (no result: TNF necrop inh, Mcl1-Bid inh, Bim-Mcl-1, L929 necroptosis, Mcl1-Noxa inh)
CC(=O)Nc1nnc(S(=O)(=O)N2CCN(c3ccc([N+](=O)[O-])cc3Cl)CC2)s1	none (no result: TNF necrop inh, Mcl1-Bid inh, Bim-Mcl-1, L929 necroptosis, Mcl1-Noxa inh)
CC(NC(=O)CN1C(=O)NC2(CCCC2)C1=O)c1ccc2ccccc2c1 (stereo not drawn)	none (no result: TNF necrop inh, Mcl1-Bid inh, Bim-Mcl-1, L929 necroptosis, Mcl1-Noxa inh)
COc1ccc(NC(=O)c2ccc(OC)c(S(=O)(=O)N3CCCCC3C)c2)cn1 (stereo not drawn)	MCL1 BIM primary 48.3 (no result: TNF necrop inh, Mcl1-Bid inh, Bim-Mcl-1, L929 necroptosis, Mcl1-Noxa inh)
COc1ccc(OC)c(CN2CCC(C(=O)N3CCOCC3)CC2)c1	Mcl1-Bid inh 53
CC(C)Cn1cnc2c1c(=O)n(CC(=O)NC(=O)NC(C)(C)C)c(=O)n2Cc1ccccc1	none (no result: TNF necrop inh, Mcl1-Bid inh, Bim-Mcl-1, L929 necroptosis, Mcl1-Noxa inh)

Screening data from PubChem BioAssay.
